From PubChem BioAssay
Compounds with a hit are over-represented: about 3.2% of the library has one in this group of screens.
TSHR ag – activates the human thyroid stimulating hormone receptor | 73,000 tested, 0.48% active | Potency, µM (titrated, usually from 57.1 µM), most hits filed as activators | P16473 | HEK293-CNG-TSHR cells (CNG channel as cAMP sensor), membrane potential dye, cAMP | AID 926; active = well fitted activation curve with a large enough effect in the main read-out, with a control signal flat, not every such curve was filed as active; inconclusive = small, poorly fitted or top-dose-only effect, or a change in a side signal; inactive = no such curve, though single readings can be large or run the other way; reference of the percent scale not stated here;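 note: the control signal comes from parental cells without the receptor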
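HEK 293 cells stably expressing TSHR and a modified CNG channel, with CNG-only parental cells as counterscreen, were preloaded 60 min at room temperature with membrane potential dye containing 100 uM RO 20-1724. Compound exposure was 30 min, and depolarization was read as fluorescence at 590 nm.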
BRCT PPI red – BRCT-phosphoprotein interaction inhibition (red fluorophore) | P38398 | BRCT-phosphopeptide binding, red fluorescence polarization | Potency, µM (titrated, usually from 76.9 µM), actives largely listed as inhibitors | 75,000 tested, 0.03% active
Target sequence (P38398 whole entry, looked up): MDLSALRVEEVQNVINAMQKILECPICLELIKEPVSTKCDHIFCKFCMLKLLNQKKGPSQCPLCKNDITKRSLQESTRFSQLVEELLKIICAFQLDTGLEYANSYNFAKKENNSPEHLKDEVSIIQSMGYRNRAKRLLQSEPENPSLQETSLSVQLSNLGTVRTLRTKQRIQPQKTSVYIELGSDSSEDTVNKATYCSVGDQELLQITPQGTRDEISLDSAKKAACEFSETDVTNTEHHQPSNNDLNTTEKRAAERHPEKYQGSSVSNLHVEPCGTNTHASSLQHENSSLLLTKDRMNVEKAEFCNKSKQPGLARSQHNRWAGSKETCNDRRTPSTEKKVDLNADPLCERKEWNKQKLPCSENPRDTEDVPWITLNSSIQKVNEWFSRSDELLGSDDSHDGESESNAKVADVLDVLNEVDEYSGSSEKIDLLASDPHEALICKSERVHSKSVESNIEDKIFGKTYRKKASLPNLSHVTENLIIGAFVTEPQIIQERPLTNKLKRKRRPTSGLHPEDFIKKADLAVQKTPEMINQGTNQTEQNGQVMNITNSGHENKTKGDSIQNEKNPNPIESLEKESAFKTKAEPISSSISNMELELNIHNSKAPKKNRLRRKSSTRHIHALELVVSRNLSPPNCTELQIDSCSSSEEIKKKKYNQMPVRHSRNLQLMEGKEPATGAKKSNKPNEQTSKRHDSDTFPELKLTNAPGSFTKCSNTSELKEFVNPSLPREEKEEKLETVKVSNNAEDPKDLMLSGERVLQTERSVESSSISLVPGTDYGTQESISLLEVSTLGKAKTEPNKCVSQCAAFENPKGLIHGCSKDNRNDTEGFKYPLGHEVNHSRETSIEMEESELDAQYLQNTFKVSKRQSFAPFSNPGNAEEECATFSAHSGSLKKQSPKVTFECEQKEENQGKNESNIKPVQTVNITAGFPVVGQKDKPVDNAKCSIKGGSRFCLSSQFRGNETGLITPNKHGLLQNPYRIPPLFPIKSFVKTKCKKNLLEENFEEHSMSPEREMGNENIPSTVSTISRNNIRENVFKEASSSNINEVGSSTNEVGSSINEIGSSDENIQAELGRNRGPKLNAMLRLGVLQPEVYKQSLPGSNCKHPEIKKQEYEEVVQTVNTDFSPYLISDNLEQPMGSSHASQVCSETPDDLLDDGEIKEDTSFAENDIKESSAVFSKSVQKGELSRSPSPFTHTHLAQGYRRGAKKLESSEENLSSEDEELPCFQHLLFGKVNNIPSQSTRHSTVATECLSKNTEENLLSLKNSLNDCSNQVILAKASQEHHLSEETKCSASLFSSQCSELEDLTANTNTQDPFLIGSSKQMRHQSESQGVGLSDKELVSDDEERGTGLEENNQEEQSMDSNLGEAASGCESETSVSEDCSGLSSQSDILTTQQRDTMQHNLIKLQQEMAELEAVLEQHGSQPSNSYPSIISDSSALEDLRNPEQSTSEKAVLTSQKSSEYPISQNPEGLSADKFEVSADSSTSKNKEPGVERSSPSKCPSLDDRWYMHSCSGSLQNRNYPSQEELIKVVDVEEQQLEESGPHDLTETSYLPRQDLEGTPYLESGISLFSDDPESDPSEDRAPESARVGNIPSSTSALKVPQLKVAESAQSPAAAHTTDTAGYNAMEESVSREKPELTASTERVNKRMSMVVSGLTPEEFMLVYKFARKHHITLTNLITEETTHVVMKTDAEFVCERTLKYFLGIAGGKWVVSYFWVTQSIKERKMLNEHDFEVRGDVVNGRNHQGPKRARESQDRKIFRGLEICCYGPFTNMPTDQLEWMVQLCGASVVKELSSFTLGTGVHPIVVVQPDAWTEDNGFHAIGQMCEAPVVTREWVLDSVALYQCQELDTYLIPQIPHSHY
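Fluorescence polarization: 100 nM His-tagged BRCA1 BRCT with 100 nM TAMRA-labelled phospho-BACH1 decapeptide, phosphate buffer pH 7.3 with 150 mM NaCl, DTT, 0.01% Tween 20; 12 min RT. Binding inhibition seen as FP decrease.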
YjeE inh – inhibitors of E. coli YjeE (TsaE) | purified YjeE enzyme, qHTS inhibition assay | Potency, µM | 71,000 tested, 0.05% active | AID 605
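Purified YjeE (10 uM) with BODIPY Texas Red-labeled ADP probe (2 uM); compounds pin-transferred, 15 min at room temperature. Binding inhibition read as decreased fluorescence polarization; ADP titration as control.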
BRCT PPI green – blocks human BRCA1 BRCT binding to phosphopeptide, green readout | P38398 | BRCA1 BRCT-phosphopeptide binding, green fluorescence polarization | Potency, µM (series often up to 76.9 µM), most hits filed as inhibitors | 75,000 tested, 0.05% active | AID 875
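Fluorescence polarization: His-tagged BRCT (~35 kDa BRCA1 C-terminus, 250 nM) bound to 100 nM fluorescein-labeled phosphorylated 10-aa BACH1 peptide, pH 7.3 phosphate buffer with DTT and Tween 20. Compounds incubated 12 min at room temperature; inhibition read as lowered polarization.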
HEK293 cAMP ctrl – counter-screen for TSHR agonists: cAMP increase in parental HEK293; AID 938; Potency, µM (top dose mostly 57.1 µM), hits mostly activators; parental HEK293 CNG cAMP sensor, membrane potential fluorescence; 73,000 tested, 2.5% active; note: nearly all actives have a fitted effect of over 55% in size
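Parental HEK 293 cells stably expressing a modified CNG channel (no TSHR) report cAMP rise as membrane depolarization. Membrane potential dye with 100 uM RO 20-1724 was loaded for 60 min at room temperature, then compound added for 30 min; fluorescence read at 590 nm.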
Pol III holo inh – blocks replication by bacterial DNA polymerase III holoenzyme | reconstituted DNA polymerase III holoenzyme replication, biochemical | Potency, µM (doses to about 57.1 µM) | 71,000 tested, 0.25% active
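Reconstituted *E. coli* holoenzyme (0.35 nM Pol III, 1 nM beta, 154 nM SSB, 2 nM primase) was preincubated with compound for 15 min at RT. Synthesis on 1.4 nM ssM13Gori ran 35 min, then was stopped with PicoGreen/EDTA and read as dsDNA fluorescence.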
A number is an active result; [ ] = another dose, or the depositor's remark. Unless noted, calls come from the whole dose curve; as a rule, active = well fitted curve in the direction sought with a large enough effect; inconclusive = small, poorly fitted or top-dose-only effect, or another doubt; inactive = no such curve, though single readings can be large; an effect the other way counts as inactive or inconclusive.

How did CC(C)CN1CCCC2(CCN(S(=O)(=O)c3ccccc3)CC2)C1 do in these assays?
TSHR ag: inconclusive; BRCT PPI red: inactive; YjeE inh: inactive; BRCT PPI green: inactive; HEK293 cAMP ctrl: inconclusive; Pol III holo inh: inactive

Results for CCC(=O)Nc1cccc(-c2cn3ccsc3n2)c1 ?
TSHR ag: inactive; BRCT PPI red: inactive; YjeE inh: inactive; BRCT PPI green: inactive; HEK293 cAMP ctrl: inactive; Pol III holo inh: inactive

Results for CC(C)[C@H](O)C1=CCCCC1=O ?
TSHR ag: inactive[11.4 µM]; BRCT PPI red: inactive[15.4 µM]; BRCT PPI green: inactive[15.4 µM]; HEK293 cAMP ctrl: inactive[11.4 µM]

Results for CC(=O)OC[C@@H]1O[C@H](C/C=N\O[C@@H](C)c2cn([C@H]3COC[C@H]3O)nn2)C=C[C@@H]1OC(C)=O ?
TSHR ag: inactive[11.4 µM]; BRCT PPI red: inactive[15.4 µM]; BRCT PPI green: inactive[15.4 µM]; HEK293 cAMP ctrl: inactive[11.4 µM]

How did COC(=O)C1=C(C)N(Cc2ccccc2)C2=C(C(C)=O)C(c3ccccc3)[C@@](O)(C(=O)OC)C(=O)N2C1c1ccccc1 (some centres not stated) do in these assays?
TSHR ag: inactive[11.4 µM]; BRCT PPI red: inactive[15.4 µM]; BRCT PPI green: inactive[15.4 µM]; HEK293 cAMP ctrl: inactive[11.4 µM]

What do the screens show for `COc1ccc(-c2coc3ccc(O[C@@H]4O[C@@H](COC(C)=O)[C@@H](OC(C)=O)[C@@H](OC(C)=O)[C@H]4OC(C)=O)c(OC(C)=O)c3c2=O)cc1`?
TSHR ag: inactive; YjeE inh: inactive; HEK293 cAMP ctrl: inactive; Pol III holo inh: inactive

Results for COC(=O)COc1ccc(S(=O)(=O)NCc2ccco2)cc1Cl ?
TSHR ag: inactive; BRCT PPI red: inactive; YjeE inh: inactive; BRCT PPI green: inactive; HEK293 cAMP ctrl: inactive; Pol III holo inh: inactive

Results for CCOC(=O)c1cc(-c2ccc3c(c2)OCCO3)nc2c1c(C)nn2CCC#N ?
TSHR ag: inconclusive; BRCT PPI red: inactive; YjeE inh: inactive; BRCT PPI green: inactive; HEK293 cAMP ctrl: 20µM; Pol III holo inh: inactive

Results for COC(=O)C1=C(C)N(C)C(C)=C(C(=O)OC)C1c1ccc(F)c(Br)c1 ?
TSHR ag: inconclusive; BRCT PPI red: inactive; YjeE inh: inactive; BRCT PPI green: inactive; HEK293 cAMP ctrl: 31.6µM; Pol III holo inh: inactive

Results for CCCC/C=C/C(NC(=O)C(C)(C)C)c1ccccc1 (configuration not stated) ?
TSHR ag: inconclusive; BRCT PPI red: inactive; YjeE inh: inactive; BRCT PPI green: inactive; HEK293 cAMP ctrl: 25µM; Pol III holo inh: inactive

What do the screens show for `Cc1ccc2nc(-c3cccc(S(=O)(=O)N(C)C)c3)cn2c1`?
TSHR ag: inconclusive; BRCT PPI red: inactive; YjeE inh: inactive; BRCT PPI green: inactive; HEK293 cAMP ctrl: 25µM; Pol III holo inh: inactive

What do the screens show for `COc1ccc(S(=O)(=O)NCCC(=O)NC2CCCCCCC2)cc1`?
TSHR ag: inactive; BRCT PPI red: inactive; YjeE inh: inactive; BRCT PPI green: inactive; HEK293 cAMP ctrl: inactive; Pol III holo inh: inactive

Results for C=CCn1c(C)cc(C(=O)CSc2nc3ccccc3o2)c1C ?
TSHR ag: inconclusive; BRCT PPI red: inactive; YjeE inh: inactive; BRCT PPI green: inactive; HEK293 cAMP ctrl: 25.1µM; Pol III holo inh: inactive

How did O=c1[nH]c(C(F)(F)F)nc2c1nnn2Cc1ccccc1F do in these assays?
TSHR ag: inconclusive; BRCT PPI red: inactive; YjeE inh: inactive; BRCT PPI green: inactive; HEK293 cAMP ctrl: 25µM; Pol III holo inh: inactive

Results for CCOC(=O)c1cc(-c2ccco2)nc2c1c(C)nn2CCC#N ?
TSHR ag: inconclusive; BRCT PPI red: inactive; YjeE inh: inactive; BRCT PPI green: inactive; HEK293 cAMP ctrl: inconclusive; Pol III holo inh: inactive

How did CC(C)(C)n1nnnc1C(c1cccs1)N(Cc1ccccc1)Cc1cccnc1 (configuration not stated) do in these assays?
TSHR ag: inconclusive; BRCT PPI red: inactive; YjeE inh: inactive; BRCT PPI green: inactive; HEK293 cAMP ctrl: 16µM; Pol III holo inh: inactive

Results for CCCCNc1nc(C)nc2c1nc(-c1ccccc1)n2CCN1CCCCC1 ?
TSHR ag: inconclusive; BRCT PPI red: inactive; YjeE inh: inactive; BRCT PPI green: inactive; HEK293 cAMP ctrl: 12.6µM; Pol III holo inh: inactive

How did Cc1cc(C(=O)CSc2nc3ccccc3o2)c(C)n1C1CC1 do in these assays?
TSHR ag: inconclusive; BRCT PPI red: inactive; YjeE inh: inactive; BRCT PPI green: inactive; HEK293 cAMP ctrl: 15.8µM; Pol III holo inh: inactive

How did COC(=O)[C@@H]1C[C@H]1[C@@H](NC(=O)OCc1ccccc1)c1ccccc1 do in these assays?
TSHR ag: inconclusive; YjeE inh: inactive; HEK293 cAMP ctrl: inconclusive; Pol III holo inh: inactive

How did CCOC(=O)N/N=C1/C[C@@H](O)[C@@H](O)[C@@H]2[C@@H]3C(=O)N(Cc4ccc5c(c4)OCO5)C(=O)[C@H]3CC[C@@H]12 do in these assays?
TSHR ag: inactive[11.4 µM]; BRCT PPI red: inactive[15.4 µM]; BRCT PPI green: inactive[15.4 µM]; HEK293 cAMP ctrl: inactive[11.4 µM]

How did Cc1ccc(/C=c2\sc3nc(-c4ccccc4Br)nn3c2=O)o1 do in these assays?
TSHR ag: inactive; BRCT PPI red: inactive; YjeE inh: inactive; BRCT PPI green: inactive; HEK293 cAMP ctrl: inactive; Pol III holo inh: inactive

Results for O=S(=O)(c1cccc2cccnc12)N(CCO)CCO ?
TSHR ag: inactive; BRCT PPI red: inactive; YjeE inh: inactive; BRCT PPI green: inactive; HEK293 cAMP ctrl: inactive; Pol III holo inh: inactive

What do the screens show for `Cc1cc(C)nc(N2CCN(c3nnnn3-c3ccccc3)CC2)n1`?
TSHR ag: inconclusive; BRCT PPI red: inactive; YjeE inh: inactive; BRCT PPI green: inactive; HEK293 cAMP ctrl: inconclusive; Pol III holo inh: inactive

What do the screens show for `CCOC(=O)c1oc2ccccc2c1NC(=O)C1CCCCC1`?
TSHR ag: inconclusive; BRCT PPI red: inactive; YjeE inh: inactive; BRCT PPI green: inactive; HEK293 cAMP ctrl: 15.8µM; Pol III holo inh: inactive

What do the screens show for `CCOc1ccc2[nH]c(=O)c(CN(Cc3ccco3)C(CC)c3nnnn3Cc3ccccc3)cc2c1` (configuration not stated)?
BRCT PPI red: inactive; YjeE inh: inactive; BRCT PPI green: inactive; HEK293 cAMP ctrl: inactive; Pol III holo inh: inactive

What do the screens show for `COC(=O)c1cccc(Nc2nc3ccccc3nc2C)c1`?
TSHR ag: inconclusive; BRCT PPI red: inactive; YjeE inh: inactive; BRCT PPI green: inactive; HEK293 cAMP ctrl: 32µM; Pol III holo inh: inactive

Results for CCCCN(CC)S(=O)(=O)c1cccc2cccnc12 ?
TSHR ag: inconclusive; BRCT PPI red: inactive; YjeE inh: inactive; BRCT PPI green: inactive; HEK293 cAMP ctrl: 20µM; Pol III holo inh: inactive
